Source: PubChem
PAX8 inh HTS = PAX8 transcriptional activity inhibition | RMG-I TPO-luciferase reporter, SteadyGlo, 24 h | inhibition, % at 12.6 µM | 360,000 compounds, 1.2% hits | AID 652154;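 active means mean replicate inhibition at least 60% with every replicate also reaching 60%; inconclusive means only one of the two criteria is met; inactive means mean below 60% and not all replicates reaching 60%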;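 further: luciferase light reporting Pax8 driven TPO promoter activity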
HIV Env fusion = inhibitors of HIV Env-mediated cell fusion; HeLa-JRFL Env/CEM21 cell fusion, luciferase; inhibition, % at 12.3 µM; 360,000 compounds, 1.1% hits; AID 651610;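 active means mean replicate inhibition score of at least 50 and every replicate individually at or above 50; inconclusive means only one of the two criteria met; inactive means mean below 50 and not all replicates reaching 50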
EWS-Fli inh = blocks EWS/Fli oncoprotein-driven transcription. A673 NR0B1-luciferase reporter, viability-normalised. inhibition, % at 12.6 µM. 350,000 compounds, 0.67% hits;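 active means mean inhibition of at least 50% after viability correction, with every replicate also passing that limit; inconclusive means mean reaches 50% but only one of two replicates passes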;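 further: firefly luciferase signal divided by Alamar Blue viability fluorescence both relative to DMSO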
FXN GAA850 act = increases GAA850 frataxin promoter reporter activity. HEK293 lucGAA850 FXN promoter luciferase reporter, 24 h; percent of 10 µM SAHA response. activation, % at 6 µM. 360,000 compounds, 0.56% hits;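 active means activation above the average of all compounds screened plus 3 SD, cutoff fixed separately per campaign, cut at about 7.5% in these data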
CFTR F508del cor = CFTR F508del correction in bronchial cells | CFBE cells, YFP halide quenching; stimulated with forskolin plus potentiator P3; % fluorescence drop versus neutral controls | activity (quench increase), % at 7.58 µM | 350,000 compounds, 0.36% hits | AID 720511;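 active means mean added fluorescence quench of at least 8% versus neutral control, with both replicates also reaching 8%; inconclusive means only one of the mean or replicate conditions met; inactive means mean below 8% and not both replicates reaching 8%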;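 further: cells transiently co-express mutant CFTR-F508del with the halide-sensitive YFP; corrector assay measuring rescue of mutant channel to the surface after 24 h compound exposure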
A number is an active result; – = inactive; ? = inconclusive; · = no result given; [ ] = dose if it differs, or a comment. Most compounds without a hit are left out; they make up all but 2.5% or so of the library.

SMILES	PAX8 inh HTS	HIV Env fusion	EWS-Fli inh	FXN GAA850 act	CFTR F508del cor
O=C(C[C@@H]1CC[C@H]2[C@@H](COC[C@H](O)CN2C(=O)Nc2cccc(F)c2)O1)NCc1ccccc1Cl	·	·	·	·	–
Cc1ccc(S(=O)(=O)Nc2ccc3c(c2)C(=O)N([C@H](C)CO)C[C@@H](C)[C@@H](CN(C)C(=O)Nc2ccc4c(c2)OCO4)OCCCC[C@H](C)O3)cc1	·	·	–	·	–
CC(=O)Nc1ccc(CNc2nc(NC(C)C)nc3cc(-c4ccccc4)sc23)cc1	73	–	60	–	–
C[C@@H]1CN([C@H](C)CO)S(=O)(=O)c2ccc(-c3ccc(C#N)cc3)cc2O[C@@H]1CN(C)Cc1cccc(F)c1	85.8	–	–	·	–
C[C@@H]1CN([C@@H](C)CO)C(=O)c2cc(-c3ccccc3F)cnc2O[C@H]1CN(C)Cc1ccccc1	·	–	–	·	–
CO[C@@H](CN(C)S(=O)(=O)c1ccc(C)cc1)[C@@H](C)CN(C(=O)Nc1ccccc1F)[C@@H](C)CO	·	·	–	·	–
Cc1nc(SCC(=O)Nc2ccc(S(=O)(=O)N3CCOCC3)cc2)c2c(C)c(C)sc2n1	–	64.1	–	–	–
C[C@H]1CCCCO[C@H](CN(C)C(=O)c2ccccc2)[C@@H](C)CN([C@@H](C)CO)C(=O)c2cc(NC(=O)Nc3ccc(C(F)(F)F)cc3)ccc2O1	86	–	–	·	–
Cn1c(=O)c(NC2CCCCC2)c2c3c(cccc31)C(=O)c1ccccc1-2	–	–	–	–	16.0
Clc1ccc(C[n+]2cc(-c3ccccc3)n3c2CCCCC3)c(Cl)c1	81	–	–	–	–
O=C(NCCOc1ccc(F)cc1)c1ccccc1SCc1ccccc1	–	–	–	–	·
C[C@@H]1CN([C@H](C)CO)C(=O)Cc2cc(NS(=O)(=O)c3ccc(Cl)cc3)ccc2O[C@@H]1CN(C)S(C)(=O)=O	–	–	–	·	–
C[C@H](CO)N1C[C@H](C)[C@H](CN(C)S(=O)(=O)c2cccs2)Oc2ccc(NC(=O)Cc3cn(C)c4ccccc34)cc2CC1=O	–	96[16.7 µM]	–	·	–
Cc1ccc(S(=O)(=O)Nc2cccc3c2O[C@@H](CN(C)Cc2ccc(Oc4ccccc4)cc2)[C@@H](C)CN([C@H](C)CO)C3=O)cc1	89.5	–	–	·	–
C[C@@H]1CCCCO[C@@H](CN(C)Cc2ccc3c(c2)OCO3)[C@H](C)CN([C@@H](C)CO)C(=O)c2cc(NC(=O)Nc3ccc(C(F)(F)F)cc3)ccc2O1	88	–	–	·	–
COc1cccc(/C=N/NC(=O)C(=O)Nc2ccccc2OC(F)(F)C(F)F)c1O	–	–	–	–	15
COc1ccc(-n2ncc(S(=O)(=O)c3ccccc3)c2-c2ccc(Cl)cc2)cc1	·	60.5	·	–	·
O=C(Cc1ccccc1)N1CC[C@@H]2[C@H]1c1cc(-c3ccccc3)ccc1N[C@@H]2CO	62.4	·	–	·	–
Cc1ccc(-c2ccc([C@H]3[C@@H](CO)N4CCCCN(S(=O)(=O)c5cccc(C)c5)C[C@H]34)cc2)cc1	72.7	·	–	·	–
Cc1nnc(NC(=O)c2ccc(S(=O)(=O)N3CCOCC3)cc2)s1	–	–	–	–	–
Cc1ccc(-c2cc(C(=O)N/N=C/c3ccco3)n[nH]2)s1	–	–	·	–	·
CC1(C(=O)N/N=C/c2ccc3c(c2)OCO3)CC1(Br)Br (centres undefined)	–	103	–	–	–
CC(C)NC(=O)Nc1cccc2c1O[C@H](CN(C)Cc1ccc(-c3ccccc3)cc1)[C@@H](C)CN([C@H](C)CO)C2=O	–	–	–	·	–
NS(=O)(=O)c1ccc(-n2ncc3c(=O)[nH]c(SCC(=O)Nc4nccs4)nc32)cc1	–	–	–	–	8.1
CN(C)c1cc[n+](Cc2c(Cl)cccc2Cl)cc1	–	57.9	·	–	·
SMILES	PAX8 inh HTS	HIV Env fusion	EWS-Fli inh	FXN GAA850 act	CFTR F508del cor
CNC[C@H]1Oc2ccc(NC(=O)C3CCCCC3)cc2CC(=O)N([C@@H](C)CO)C[C@@H]1C	–	–	–	·	–
COc1ccc2c3c([nH]c2c1)[C@@H](CO)N(S(=O)(=O)c1cn(C)cn1)CC31CCN(CC2CCCCC2)CC1	–	·	–	·	8.6
COc1ccccc1C#Cc1ccc2c(c1)O[C@H](CN(C)Cc1cncnc1)[C@H](C)CN([C@H](C)CO)S2(=O)=O	–	–	–	·	–
COc1ccc(-c2cn(CC[C@H]3CC[C@H](NC(=O)Cc4ccccn4)[C@H](CO)O3)nn2)cc1	–	–	–	·	–
CSCCC(NC(=O)c1ccccc1Br)C(=O)NC(C)CCc1ccccc1 (centres undefined)	–	64.0	·	–	–
O=C(OCCO)c1c(-c2ccccc2)oc2c1C(OCCO)CCC2 (centres undefined)	–	61	–	·	–
CCOC(=O)c1c(NC(=O)c2ccco2)sc2c1CCCCC2	·	·	·	–	·
C[C@@H]1CCCCO[C@@H](CN(C)Cc2ccccc2)[C@H](C)CN([C@H](C)CO)C(=O)c2cc(NC(=O)Nc3ccc4c(c3)OCO4)ccc2O1	–	–	–	·	–
COc1ccccc1C#Cc1ccc2c(c1)O[C@@H](CN(C)Cc1ccncc1)[C@@H](C)CN([C@@H](C)CO)S2(=O)=O	–	45.6[16.7 µM]	–	·	–
Cc1ccc(N=C2NC(=O)/C(=C\c3ccco3)S2)cc1	–	·	·	–	·
CCCC(=O)Nc1ccc2c(c1)OC[C@@H](C)N(C(=O)CC1CC1)C[C@@H](C)[C@H](OC)CN(C)C2=O	–	–	–	·	–
COc1ccc(S(=O)(=O)Nc2cccc3c2O[C@H](CN(C)S(=O)(=O)c2ccc(OC)cc2)[C@@H](C)CN([C@@H](C)CO)C3=O)cc1	–	·	·	·	–
O=C(c1ccccc1F)N1CCCC(C(=O)N2CCN(c3ccccc3)CC2)C1 (centres undefined)	–	–	–	–	–
C[C@@H]1CN([C@H](C)CO)C(=O)c2c(c3ccccc3n2C)-c2ccccc2CO[C@@H]1CN(C)C(=O)Nc1cccc(F)c1	·	·	–	·	–
COC(=O)C1=C(C)NC(C)=C(C(=O)OC)C1C(=O)OCC(=O)NC1CCCCC1C (centres undefined)	–	68	–	–	–
C#CCn1c(=O)c2c(ncn2C)n(C)c1=O	–	72	–	–	–
COCC(=O)Nc1ccc2c(c1)C(=O)N(C)C[C@@H](OC)[C@@H](C)CN[C@@H](C)CO2	–	–	–	·	–
CCCN(CCC)S(=O)(=O)c1ccc(NC(=O)c2cc(C(=O)OC)cc([N+](=O)[O-])c2)cc1	66.1	–	·	–	·
C[C@H]1CN([C@@H](C)CO)C(=O)Cc2cc(NC(=O)Cc3cn(C)c4ccccc34)ccc2O[C@H]1CN(C)Cc1ccc(Oc2ccccc2)cc1	–	–	–	·	–
Cc1ccsc1/C=N/N1CCN(c2ccccn2)CC1	–	–	–	–	–
Cc1cc(NC(=O)CS(=O)(=O)c2cn(Cc3cccc(C(F)(F)F)c3)c3ccccc23)no1	–	78	–	–	–
C[C@@H]1CN([C@@H](C)CO)C(=O)c2cc(NC(=O)C3CCCCC3)ccc2O[C@@H](C)CCCCO[C@@H]1CN(C)S(=O)(=O)c1ccc(Cl)cc1	–	–	–	·	–
CCC(C)N1CCN(C(=O)C2CCN(S(=O)(=O)c3c(C)noc3/C=C/c3ccco3)CC2)CC1 (centres undefined)	70	–	–	–	–
Cc1ccc(S(=O)(=O)N(C)C[C@@H]2Oc3ccc(NC(=O)Nc4ccc(C(F)(F)F)cc4)cc3CC(=O)N([C@@H](C)CO)C[C@@H]2C)cc1	81.1	–	51.5	·	–
O=C(NC[C@H]1N[C@H](CO)[C@@H]1c1ccc(-c2cncnc2)cc1)C1CCCC1	·	·	–	·	–
CC(CCc1ccccc1)NC(=O)c1ccc(C(=O)NC(C)CCc2ccccc2)cc1 (centres undefined)	80.8	–	·	–	·
